Screening results from PubChem BioAssay.
An excerpt weighted towards active compounds, which were near 3.7% of everything screened.
A549 tox = kills or reduces viability of A549 cells in Nrf2 counter-screen; actives 0.16% (n = 390,000); AID 504648; Potency, µM (titrated, usually from 46 µM), for inactives: at the highest dose activity change, negative = cytotoxicity, most hits filed as inhibitors; A549 ARE-Fluc cells, CellTiter-Fluor viability, 18-24 h; also: % is scaled to controls: 0 for no effect and ±100 for the full control effect
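Cytotoxicity counterscreen: CellTiter-Fluor fluorescence was measured in A549 ARE_Fluc cells after 18-24 h of compound exposure in a concentration series. The subsequent BugLite luminescent read reports ARE-luciferase activity.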
Nrf2 inh = inhibitors of Nrf2 signaling; A549 ARE-Fluc reporter, luciferase luminescence, 18-24 h; Potency, µM (series often up to 46 µM), inactives show at the top dose activity change, negative = inhibition, actives largely listed as inhibitors; actives 2.1% (n = 360,000); AID 504444; also: % is scaled to controls: 0 for no effect and ±100 for the full control effect; nearly all actives have a fitted effect of over 60% in size
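In this cell-based qHTS, ARE-driven firefly luciferase in A549 cells reports Nrf2 activity; the luminescent signal after BugLite lysis is the measured value, with a prior CellTiter-Fluor read for cell health.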
Nrf2 activator = activates Nrf2 signaling; AREc32 ARE-luciferase reporter (MCF7-derived line), luminescence, 24 h; AID 624171; Potency, µM (highest dose often 46.1 µM), for inactives: at the top dose activation, hits mostly activators; actives 0.31% (n = 410,000); also: % of control where 0% means no effect; nearly all actives have a fitted effect of over 65% in size
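Quantitative high-throughput format: AREc32 reporter cells, 1000 per well, received compound by pin transfer and were incubated 24 hr at 37 deg C, 5% CO2, before Steady-Glo luminescence detection.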
ELG1 DNA repair = blocks ELG1-dependent DNA repair in HEK293T cells. HEK293T ELG1-luciferase reporter, luminescence, 16 h; DNA damage induced by 5-fluorouridine. Potency, µM (top dose mostly 46.1 µM), without a hit: at the top dose activity change, negative = inhibition, most hits filed as inhibitors. actives 2.3% (n = 330,000). AID 504467; also: % is scaled to controls: 0 for no effect and ±100 for the full control effect; nearly all actives have a fitted effect of over 55% in size
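Quantitative HTS, concentration-response format. 2,000 cells/well co-treated with 5-fluorouridine and compound, 16 hr in 5% CO2 at 37 °C; ONE-Glo luminescence read after 30 min.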
* marks the source's active call; other numbers are inactive results; ? = inconclusive; nt = not tested or not shown. Calls follow the shape of the dose curve; as a rule, active = well fitted curve in the direction sought with a large enough effect; inconclusive = small, poorly fitted or top-dose-only effect, or another doubt; inactive = no such curve, though single readings can be large; an effect the other way counts as inactive or inconclusive. Potency is read from the fitted curve at half-maximal effect.

SMILES	A549 tox	Nrf2 inh	Nrf2 activator	ELG1 DNA repair
CCOc1ccc(C(=O)NCc2cccs2)cc1	-2%	?	2%	5%
Oc1ccc(N=Nc2ccc3ccccc3c2)cc1	-23%	2.6µM*	10%	?
C[C@@H](OC(=O)c1[nH]cnc1C(=O)NCc1ccc(CNC(=O)OC(C)(C)C)cc1)c1ccccc1	-23%	?	4%	13µM*
O=C(c1ccc(N2CCN(C(=O)c3ccc(F)c(F)c3)CC2)cc1)c1cccc(F)c1	-15%	16µM*	0%	3%
COc1ccc(NC(=S)N(CCc2c(C)[nH]c3ccc(C)cc23)Cc2ccco2)cc1	-9%	-5%	10%	?
Cc1cccc(NC(=O)CSc2nsc(SCC(=O)Nc3cccc(C)c3)c2C#N)c1	-3%	-1%	3%	8.2µM*
O=C(CN(Cc1ccccc1)S(=O)(=O)c1ccc(F)cc1)NCc1cccnc1	4%	-5%	-1%	-20%
COc1ccc(C(C)(C)C)cc1NC(=O)Nc1ccc2c(c1)OCO2	?	23µM*	-1%	?
CCc1ccc(NC(=O)C[n+]2cc(-c3ccc(C)cc3)n3c2CCC3)cc1	0%	-7%	3%	12µM*
Cc1ccc(C(=O)C2CCN(C(=O)c3ccc(C)cc3)CC2)cc1	-14%	23µM*	0%	?
COC(CN(C(=O)CCl)C(C(=O)NC1CCCCC1)c1ccccc1C)OC (stereo not given)	-15%	?	?	23µM*
CCOC(=O)c1cccc(NC(=O)CCS(=O)(=O)c2ccc3c(c2)CCN3C(=O)CC)c1	-1%	0%	9%	nt
COc1ccc(CCn2c(SCC(=O)Nc3cc(C)on3)nc3ccccc3c2=O)cc1OC	10%	4%	2%	4%
O=C(c1cccc(Oc2ccc([N+](=O)[O-])cc2Cl)c1)N1CCCCC1	1%	-7%	-1%	23µM*
CCOc1ccc(NC(=NCc2ccc3c(c2)OCO3)SC2CC(=O)N(c3ccc(OCC)cc3)C2=O)cc1 (stereo not given)	-27%	15µM*	0%	?
O=C1CCCc2[nH]c(=O)c(-c3nc(-c4cccc([N+](=O)[O-])c4)cs3)cc21	8%	-13%	20%	nt
COc1ccc(CCNC(=O)c2ccc3c(c2)N(Cc2ccc(F)cc2)CCS3)cc1OC	-4%	?	0%	26µM*
CCc1ccc(NC(=S)N2CCN(c3cccc(OC)c3)CC2)cc1	6%	-22%	-1%	?
COc1ccc(CCNC(=O)c2cc(C)oc2C)cc1	2%	-9%	0%	1%
COc1ccc(C2C3=C(N=CN(CCN4CCOCC4)C3N)Oc3ccccc32)cc1OC (stereo not given)	-1%	8%	nt	nt
CCOc1ccc(S(=O)(=O)NCC(c2ccco2)S(=O)(=O)c2ccc(F)cc2)cc1 (stereo not given)	-2%	nt	6%	nt
CCOc1ccc2nc(Cl)c(CN(C(C)=O)C3CCCCC3)cc2c1	0%	-7%	0%	-13%
Cc1ccc(-c2csc(NC(=O)c3ccc(Br)cc3)c2C(=O)O)cc1	-8%	?	0%	?
CC(=O)Nc1ccc(NC(=O)c2ccc(S(=O)(=O)N(C)c3ccccc3)cc2)cc1	1%	-22%	0%	?
CCOC(=O)c1c(NC(=O)c2ccco2)sc2c1CCCC2	15%	-7%	?	2%
SMILES	A549 tox	Nrf2 inh	Nrf2 activator	ELG1 DNA repair
CC(C)(O)C#Cc1ccc(CNC[C@H]2O[C@@H](n3cnc4c(N)ncnc43)[C@H](O)[C@@H]2O)s1	0%	-5%	0%	?
COc1ccc2cc3cc(C(=O)N4CCN(Cc5ccc6c(c5)OCO6)CC4)oc3nc2c1	-9%	?	0%	23µM*
Cc1ccc2c(CNCc3cccs3)c(C(=O)O)n(Cc3ccc(F)cc3)c2c1	12µM*	-22%	4%	nt
CCN(CC)S(=O)(=O)c1cc(NC(=O)C2CCN(c3ncnc4sc(C)c(C)c34)CC2)ccc1Cl	?	12µM*	3%	?
CCN(CC)c1ccc(/C=N/NC(=O)c2cccc(S(=O)(=O)Nc3ccccc3OC)c2)c(O)c1	-19%	23µM*	-1%	-14%
O=C(NNC(=O)c1ccc([N+](=O)[O-])cc1)c1ccc(Br)cc1	3%	-19%	-1%	6%
CC(=O)NN1C(=O)/C(=C\c2ccc(Br)o2)SC1=S	-7%	-12%	16µM*	?
O=C(c1ccco1)N1CCN(Cc2nc3ccc([N+](=O)[O-])cc3c(=O)n2-c2ccccc2F)CC1	-2%	6%	0%	23µM*
CC(C)(C)OC(=O)NCC(=O)NNC(=O)c1nc2ccccc2[nH]1	7%	-5%	nt	nt
Cc1ccc(Cn2ccc(NC(=O)c3noc4c3CCc3ccccc3-4)n2)cc1	-2%	?	0%	16%
Cc1cccc(OCC(=O)Nc2ccc(-c3nc4ccccc4o3)cc2)c1C	-3%	21µM*	5%	nt
Cc1cc(Nc2ccc(F)cc2)n2c(nc3ccccc32)c1C#N	-2%	-13%	0%	nt
O=C(CSc1nc(-c2ccccc2)cs1)NC(=O)NCc1ccco1	-4%	?	13%	18µM*
COc1ccc(Cc2c(-c3ccco3)nc3ccc(Br)cn23)c(C)c1	nt	nt	8.9µM*	nt
N#CCC(=O)Nc1ccc(C(=O)NNC(=S)NC2CCCCC2)cc1	1%	-3%	0%	6%
CCN(CC)S(=O)(=O)c1ccc2c(c1)nc(CN(C)C(=O)Nc1cccc(Cl)c1)n2C	-3%	nt	3%	nt
COC(=O)c1sc(-c2ccc(Cl)cc2)cc1NC(=O)COCC(=O)O	-14%	?	3%	3%
COc1cc(CCN2C(=O)c3cccc4cccc(c34)C2=O)c(S(=O)(=O)NCCCO)cc1OC	4%	14%	26%	5.8µM*
CCN(CC(=O)Nc1ccc2c(c1)OCCO2)C(=O)c1ccc([N+](=O)[O-])s1	-4%	?	-1%	-20%
Cc1cc(C)nc(N/N=C/c2ccccc2OCc2ccc(Br)cc2)n1	-12%	-1%	0%	?
